Assay [1] can be described thus: Tanguay_ZF_120hpf_MORT_legacy: (Legacy) Oregon State University Tanguay Lab 120 Hour Post-fertilization zebrafish Assay for Mortality (AID 2283633). Summed up: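 Brightfield scoring of embryo death (binary) at 24 and 120 hpf; static exposure 6–120 hpf, 28C, sealed and foil-covered. Pronase-dechorionated 5D wild-type larvae, single embryo per well. DMSO 0.64% v/v; trimethyltin chloride 5uM positive control.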

Assay [2] is described as follows: Tanguay_ZF_120hpf_YSE_legacy: (Legacy) Oregon State University Tanguay Lab 120 Hour Post-fertilization zebrafish Assay for Yolk Sac Edema (AID 2283634). Summed up: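 Binary brightfield scoring of yolk sac edema at 120 hpf; DMSO baseline, gain-of-signal fitting. Dechorionated 5D larvae, one per well, static exposure 6–120 hpf, 28C, 0.64% DMSO. Dead embryos not scored.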

Assay [3] is described as follows: Tanguay_ZF_120hpf_AXIS_legacy: (Legacy) Oregon State University Tanguay Lab 120 Hour Post-fertilization zebrafish Assay for Body Axis Malformation (AID 2283635). Summed up:
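Embryos: 5D wild-type, pronase-dechorionated 4 hpf; static exposure 6–120 hpf, 28C, sealed, dark, 1 embryo/well, 0.64% DMSO. 120 hpf axis malformation scored present/absent; dead embryos excluded. Analysed as gain of signal vs DMSO.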

A short description of assay [4]: Tanguay_ZF_120hpf_EYE_legacy: (Legacy) Oregon State University Tanguay Lab 120 Hour Post-fertilization zebrafish Assay for Eye Malformation (AID 2283636).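 Note: binary presence or absence of eye malformation scored by brightfield in 120 hpf larvae.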 The gist of the method: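 Binary brightfield scoring of eye defects at 120 hpf after static exposure from 6 hpf of single pronase-dechorionated wild-type embryos (28C, 0.64% DMSO). Non-mortality endpoints omitted where embryos died; fit vs DMSO.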

A short description of assay [5]: Tanguay_ZF_120hpf_SNOU_legacy: (Legacy) Oregon State University Tanguay Lab 120 Hour Post-fertilization zebrafish Assay for Snout Malformation (AID 2283637). The gist of the method: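 Binary snout-malformation call at 120 hpf in wild-type 5D embryos, chorion removed by pronase, under static exposure from 6 hpf at 28C (0.64% DMSO). Embryos dying by 24 or 120 hpf excluded.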

The nature of assay [6]: Tanguay_ZF_120hpf_JAW_legacy: (Legacy) Oregon State University Tanguay Lab 120 Hour Post-fertilization zebrafish Assay for Jaw Malformation (AID 2283638). The gist of the method: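 Binary jaw-malformation calls at 120 hpf by brightfield imaging; DMSO (0.64% v/v) = baseline. Embryos: 5D wild-type, pronase-dechorionated, one per well from 6 hpf, static exposure, 28C, sealed, dark.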

Assay [7] in a line: Tanguay_ZF_120hpf_PE_legacy: (Legacy) Oregon State University Tanguay Lab 120 Hour Post-fertilization zebrafish Assay for Pericardial Edema (AID 2283640). Summed up:
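Static waterborne exposure, 5D wild-type embryos, 28C, to 120 hpf; final DMSO 0.64% (vol/vol). Binary PE call at 120 hpf by brightfield; fitted upward vs DMSO baseline. 5uM trimethyltin chloride as positive control.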

Assay [8] is described as follows: Tanguay_ZF_120hpf_BRAI_legacy: (Legacy) Oregon State University Tanguay Lab 120 Hour Post-fertilization zebrafish Assay for Brain Malformation (AID 2283641). The gist of the method: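 Read-out: binary brain morphology call at 120 hpf (brightfield), fitted in gain-of-signal direction vs DMSO. Wild-type Tropical 5D embryos, static exposure, 28C, 0.64% DMSO final; 5uM trimethyltin chloride as positive control.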

Assay [9] can be described thus: Tanguay_ZF_120hpf_SOMI_legacy: (Legacy) Oregon State University Tanguay Lab 120 Hour Post-fertilization zebrafish Assay for Somite Malformation (AID 2283647). The gist of the method:
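Binary brightfield scoring of somite defects at 120 hpf in 5D wild-type larvae; one dechorionated embryo per well, static exposure from 6 hpf, 28C, sealed and dark. Final DMSO 0.64%; trimethyltin chloride 5uM positive control.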

The nature of assay [10]: Tanguay_ZF_120hpf_PFIN_legacy: (Legacy) Oregon State University Tanguay Lab 120 Hour Post-fertilization zebrafish Assay for Pectoral Fin Malformation (AID 2283648).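 Note: each larva judged yes or no for fin defect by brightfield with dead larvae skipped.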 Summed up:
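Pectoral fin malformation was recorded as a binary endpoint at 120 hpf in wild-type Tropical 5D larvae, which had been dechorionated and exposed statically from 6 hpf at 28C in 0.64% DMSO. Dead embryos were excluded.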

Assay [11] can be described thus: Tanguay_ZF_120hpf_CFIN_legacy: (Legacy) Oregon State University Tanguay Lab 120 Hour Post-fertilization zebrafish Assay for Caudal Fin Malformation (AID 2283649). The gist of the method:
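Dechorionated 5D wild-type zebrafish, static exposure 6–120 hpf, 28C, sealed and dark, 0.64% v/v DMSO final. Binary fin-malformation call at 120 hpf, brightfield; gain of signal vs DMSO baseline.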

A short description of assay [12]: Tanguay_ZF_120hpf_PIG_legacy: (Legacy) Oregon State University Tanguay Lab 120 Hour Post-fertilization zebrafish Assay for Pigmentation Malformation (AID 2283650). Summed up: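 Pigment malformation recorded as a binary call at 120 hpf in zebrafish (Tropical 5D) exposed singly from 6 hpf after pronase dechorionation. Static, sealed, 28C exposure, 0.64% DMSO; mortality excludes scoring; positive-direction fit against DMSO.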

The nature of assay [13]: Tanguay_ZF_120hpf_CIRC_legacy: (Legacy) Oregon State University Tanguay Lab 120 Hour Post-fertilization zebrafish Assay for Circulatory Malformation (AID 2283651). The gist of the method:
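Binary circulatory-malformation call at 120 hpf via brightfield imaging, relative to DMSO controls. Embryos (5D strain, chorion removed) received static, light-shielded exposure at 28C.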

A short description of assay [14]: Tanguay_ZF_120hpf_SWIM_legacy: (Legacy) Oregon State University Tanguay Lab 120 Hour Post-fertilization zebrafish Assay for Swim Bladder Malformation (AID 2283654).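 Note: swim bladder malformation in each larva scored yes or no under brightfield.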 Summed up: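 Scoring is binary for swim bladder defects at 120 hpf, by brightfield inspection of zebrafish larvae. Embryos were exposed singly from 6 hpf after pronase dechorionation, at 28C with 0.64% DMSO; mortality excluded scoring.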

A short description of assay [15]: Tanguay_ZF_120hpf_TRUN_legacy: (Legacy) Oregon State University Tanguay Lab 120 Hour Post-fertilization zebrafish Assay for Truncated Body (AID 2283655). Summed up:
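Whole-embryo zebrafish screen: dechorionated 5D embryos, static exposure 6–120 hpf, 28C, sealed foil-covered plates, 0.64% DMSO. Binary truncation call; gain of signal versus DMSO baseline.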

A short description of assay [16]: Tanguay_ZF_120hpf_NC_legacy: (Legacy) Oregon State University Tanguay Lab 120 Hour Post-fertilization zebrafish Assay for Notochord and Tail Malformation (AID 2283656). Summed up:
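Binary notochord-distortion calls, made by brightfield inspection, form the read-out; activity is fitted in the positive direction against DMSO. Exposure ran statically from 6 to 120 hpf at 28C with 0.64% DMSO.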

The target of assay [17] is Cellular tumor antigen p53 (Homo sapiens) (UniProt P04637). Kind of assay: TOX21_p53_BLA_p4_ratio: Tox21 HCT-116 p53 Agonism Beta-lactamase Assay, Ratio, Phase 4 (AID 2283601). The gist of the method:
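Signal is the blue/green (460nm/530nm) ratio of cleaved versus uncleaved CCF4-AM substrate, read after 2 h substrate loading. Cells were HCT116 carrying the p53-responsive beta-lactamase reporter, dosed 16 h at 37C, 5% CO2; CellTiter-Glo measured in parallel.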

Read-out in assay [18]: solute carrier (SLC22A6), SLC22A6 (gene 9356)
Kind of assay: LTEA_HepaRG_SLC22A6: Life Technologies and Expression Analysis (LTEA) Assay for solute carrier (SLC22A6) using HepaRG (AID 2283653; active = hit-call score of the fitted dose curve at least 0.9, where 1 is the maximum; inactive = score below 0.9). Conditions: mRNA level, 48 h; actives raise or lower the signal. The gist of the method: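 HepaRG, human liver line; 48 h chemical exposure; 8-pt half-log series from 100 uM in 0.5% DMSO, duplicate wells. Readout: TaqMan qRT-PCR of SLC22A6 mRNA, housekeeping-normalised; bidirectional curve fit vs DMSO baseline.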

Assay [19] is described as follows: Tanguay_ZF_120hpf_OTIC_legacy: (Legacy) Oregon State University Tanguay Lab 120 Hour Post-fertilization zebrafish Assay for Otic Vesicle Malformation (AID 2283639). Summed up:
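Wild-type zebrafish larvae, whole-embryo exposure from early stage to 120 hpf at 28C. Binary brightfield scoring of otic vesicle morphology, fitted in the positive direction against the DMSO baseline.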

Each structure is given as a SMILES string. Where “and” joins values, the source holds several entries; their conditions need not be identical. Equal entries are not always repeated. Records with an inconclusive call do not appear. Calls of active or inactive are those of the source. Rule for the calls, unless noted: active = hit-call score of the fitted dose curve at least 0.9, where 1 is the maximum; inconclusive = response in the unintended direction; inactive = score below 0.9.

Cellular tumor antigen p53 (Homo sapiens), sequence (P04637 whole entry, looked up): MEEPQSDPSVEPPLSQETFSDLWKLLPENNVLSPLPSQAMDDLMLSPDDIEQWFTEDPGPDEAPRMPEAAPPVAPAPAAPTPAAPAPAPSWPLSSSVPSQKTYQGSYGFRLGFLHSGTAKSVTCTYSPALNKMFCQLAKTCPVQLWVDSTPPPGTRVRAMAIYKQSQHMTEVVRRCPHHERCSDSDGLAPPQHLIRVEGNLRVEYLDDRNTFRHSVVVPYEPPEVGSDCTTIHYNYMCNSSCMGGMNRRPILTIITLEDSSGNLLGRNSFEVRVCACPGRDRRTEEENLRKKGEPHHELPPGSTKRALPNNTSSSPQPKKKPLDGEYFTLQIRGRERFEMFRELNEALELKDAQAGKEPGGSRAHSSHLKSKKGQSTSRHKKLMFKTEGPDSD

With `CC(=O)OC1CC(C)OC(C)O1` (configuration not stated), the call in assay [1], in assay [2], in assay [3], in assay [4], in assay [5] and in assay [6] was inactive. Moreover, the result in assay [7], in [8], in assay [9], in assay [10], in assay [11] and in assay [12] was inactive. Besides, the result in [13], in assay [14], in assay [15] and in assay [16] was inactive.
`CCCCCCCCCC[N+](C)(C)[O-]`: the outcome in [17], in assay [1], in assay [2], in assay [4], in [5] and in assay [6] was inactive. The outcome in assay [7], in [8], in assay [9], in assay [10], in assay [11] and in assay [12] was inactive. For the same compound, the outcome in assay [13], in assay [18], in [14], in assay [15] and in assay [16] was inactive.
`CC1=C(C)S(=O)(=O)CCS1(=O)=O`: the outcome in assay [17], in assay [1], in [2], in [3], in assay [4] and in [7] was inactive. Moreover, the call in assay [9], in assay [10], in [12], in assay [13], in assay [14] and in [15] was inactive.
On to `CC(C)NCC(O)c1ccc(O)c(O)c1` (configuration not stated), for which the compound was called inactive in [1], in assay [2], in assay [3], in [4], in assay [5] and in assay [6]. For the same compound, the outcome in [7], in [8], in assay [11], in assay [12], in assay [13] and in assay [14] was inactive. For the same compound, the compound was classed as inactive in assay [15] and in [16].
In the case of `Cc1cc(SC2=C(O)C[C@@](CCc3ccc(N)cc3)(C(C)C)OC2=O)c(C(C)(C)C)cc1CO`, the outcome in [1], in [2], in assay [3], in assay [4], in [5] and in assay [6] was inactive. In addition, the outcome in assay [19], in [7], in assay [8], in assay [9], in assay [10] and in assay [11] was inactive. Besides, the compound was classed as inactive in assay [13], in assay [14], in [15] and in [16].
As for `O=C1O[C@H]([C@H](O)CO)C(O)=C1O`, the outcome in assay [17], in assay [1], in assay [2], in [3], in assay [4] and in [8] was inactive. In addition, the compound was called inactive in assay [9], in assay [10], in assay [11], in assay [13], in assay [14] and in assay [15]. In addition, in assay [16], the compound was classed as inactive.
Consider `CC(C)(O)c1ccc(CNC(=O)c2cccnc2Oc2ccc(F)cc2)cc1`, for which the result in assay [1], in assay [2], in [3], in [4], in assay [5] and in assay [6] was inactive. Further, the compound was classed as inactive in assay [7], in assay [8], in assay [9], in [10], in [11] and in assay [12]. Also, the compound was called inactive in [16].
In the case of `Nc1nc(Cl)nc2c1ncn2[C@H]1C[C@H](O)[C@@H](CO)O1`, the concentration at half-maximal activity (AC50) (usually the midpoint of the concentration-response curve, whichever way the signal moves) in assay [17] was 244 nM (active) and 886 nM (active). In addition, the compound was called inactive in assay [1], in assay [2], in assay [3], in [4], in assay [5] and in assay [7]. Besides, the compound was classed as inactive in assay [9], in assay [10], in assay [11], in assay [13], in [14] and in assay [15]. Also, the compound was called inactive in assay [16].
Take `c1ccc2occc2c1`: the outcome in [17], in assay [1], in [3], in assay [4], in assay [19] and in assay [7] was inactive. The compound was called inactive in assay [9], in [10], in assay [11], in [13], in assay [14] and in [15]. For the same compound, in assay [16], the result was inactive.
`CN(C)C(=O)NC1(c2ccccc2)CCN(CC[C@@]2(c3ccc(F)c(F)c3)CN(C(=O)c3ccccc3)CCO2)CC1`: the outcome in assay [17], in assay [1], in [2], in [3], in assay [4] and in assay [5] was inactive. Further, the call in [7], in [9], in [10], in [11], in assay [13] and in assay [14] was inactive. For the same compound, the call in assay [15] and in [16] was inactive.
`O=C1CCCCC1`: the result in assay [1], in assay [2], in assay [3], in [4], in assay [5] and in assay [6] was inactive. The result in assay [19], in assay [7], in [8], in [9], in [10] and in assay [11] was inactive. Also, the outcome in assay [12], in assay [13], in assay [14], in assay [15] and in assay [16] was inactive.
Turning to `O=C(NS(=O)(=O)/C=C/c1cccs1)c1ccc(F)cc1Br`, the result in assay [1], in assay [2], in assay [3], in assay [4], in assay [5] and in [6] was inactive. In addition, the outcome in [19], in [7], in assay [8], in assay [9], in [10] and in assay [11] was inactive. Moreover, the call in [14], in [15] and in assay [16] was inactive.
In the case of `CCCCC(CC)COP(=O)(OCC(CC)CCCC)OCC(CC)CCCC` (configuration not stated), the result in assay [1], in [2], in [3], in assay [4], in assay [5] and in assay [6] was inactive. For the same compound, the call in assay [7], in assay [9], in assay [10], in assay [11], in [12] and in assay [14] was inactive. Further, the compound was called inactive in [15] and in assay [16].
As for `O=C1OC(c2ccc(O)cc2)(c2ccc(O)cc2)c2ccccc21`, the outcome in [17], in assay [1], in [2], in [3], in [4] and in assay [5] was inactive. The result in [7], in assay [9], in assay [10], in assay [11], in assay [13] and in [14] was inactive. The call in assay [15] and in assay [16] was inactive.
